The values below come from PubChem BioAssay (EPA / NIEHS).

SMILES strings stand for the structures. Active and inactive are the calls of the source. How the source made its calls: active means hit-call score of the fitted dose curve at least 0.9, where 1 is the maximum; inactive means score below 0.9.

A short description of the experiment: ATG_M_19_CIS: Attagene CIS-FACTORIAL HepG2 Assay for M19 Transcription Factor (Internal Marker) (AID 2282939). As to conditions: HepG2 Attagene CIS-FACTORIAL M19 internal marker reporter; actives raise or lower the signal. The procedure: ATG_CIS is a cell-based, multiplexed-readout assay that uses HepG2, a human liver cell line, with measurements taken at 24 hours after chemical dosing in a 24-well plate.ATG_M_19_CIS is one of 52 assay component(s) measured or calculated from the ATG_CIS assay. It is designed to make measurements of mRNA induction, a form of inducible reporter, as detected with fluorescence intensity signals by Reverse transcription polymerase chain reaction (RT-PCR) and Capillary electrophoresis technology.Data from the assay component ATG_M_19_CIS was analyzed into 1 assay endpoint. This assay endpoint, ATG_M_19_CIS, was analyzed with bidirectional fitting relative to DMSO as the negative control and baseline of activity. Using a type of inducible reporter, measures of mRNA for gain or loss-of-signal activity can be used to understand the background control at the transcription factor-level as they relate to the gene . Furthermore, this assay endpoint can be referred to as a secondary readout, because this assay has produced multiple assay endpoints where this one serves a background control function. To generalize the intended target to other relatable targets, this assay endpoint is annotated to the background measurement intended target family, where the subfamily is internal marker.
Human liver HepG2 cells are transiently transfected with multiple reporter transcription units (MRTUs) in 6-well plates using FuGene 6 reagent (Roche; 3 ml FuGene/1 mg DNA). The MRTU constructs are regulated by a cis-regulating element (promoter). […] A major difference between the CIS and TRANS system is that in CIS activities of endogenous TFs are measured, whereas the TRANS assay evaluates changes in activities of exogenous, chimeric NR-Gal4 proteins. […] At the end of 24 hour incubation, total RNA was isolated using TriZol reagent (Invitrogen). The isolated RNA is then reverse-transcribed using oligo(dT) primer and Mo-MLV reverse transcriptase (Invitrogen) with DNAse I (Ambion) treatment for 30 min. The one-tenth of the produced cDNA was amplified by PCR using Taq DNA polymerase (Invitrogen) and two reporter sequence-specific primers. The PCR products were fluorescently labeled by primer extension with 6-arboxyfluorescein (6-FAM) 5'-labeled reporter sequence-specific primer (2 min at 95 C, 20 s at 68 C and 10 min at 72 C) and these products were digested with 5U of HpaI (New England Biolabs) for 2h at 37 C. The fragments were purified using Qiaquick PCR columns (Qiagen), analyzed on an ABI 3130xL genetic analyzer (Applied Biosystems) with peak positions identified by using a set of X-rhodamine (ROX)-labeled MapMarker1000 molecular weight standards (BioVentures). The raw capillary electrophoresis data was processed using Attagraph software (Attagene).
Regarding `CCCCCCCCn1sccc1=O`, the compound was called inactive.
For `CS(=O)(=O)NC(=O)c1cc(Oc2ccc(C(F)(F)F)cc2Cl)ccc1[N+](=O)[O-]`, the call was inactive.
Same read-out and setting: for `[O-][Cl+]O` the value was “inactive”.
For the compound `Cn1cc(-c2ccccc2)c(=O)c(-c2cccc(C(F)(F)F)c2)c1`, the compound was called inactive.
On to `Nc1ccc(Cc2ccc(N)cc2)cc1`, for which the compound was classed as inactive.
As for `c1ccc(N=Nc2ccccc2)cc1`, the call was inactive.
Turning to `c1ccc(NNc2ccccc2)cc1`, the compound was called inactive.
With `CC(C)(C)OOC(=O)c1ccccc1`, the compound was classed as inactive.
For `CCNS(=O)(=O)C(F)(F)C(F)(F)C(F)(F)C(F)(F)C(F)(F)C(F)(F)C(F)(F)C(F)(F)F`, the call was inactive.
The same measure, in the same setting: in the case of `O=[N+]([O-])C(Br)(CO)CO` it was “inactive”; in that of `O=C(O)C1C2CCC(O2)C1C(=O)O` (stereo not given), “inactive”.
Regarding `CCC[CH2][Sn]([Cl])([CH2]CCC)[CH2]CCC`, the call was inactive.
Regarding `C1=Cc2cccc3cccc1c23`, the result was inactive.
Same read-out and setting: for `CCCCOC(=O)c1ccccc1C(=O)OCc1ccccc1` the value was “inactive”; for `COC(=O)c1ccccc1N`, “inactive”; for `CC(O)CCO` (stereo not given), “inactive”.
For the compound `CC(C)N(Cc1ccccc1)C(=O)C(C)(C)C`, the compound was called inactive.
With `Nc1cc(Cl)cc(C(=O)O)c1Cl`, the compound was classed as inactive.
On the same count and under the same terms, in the case of `Brc1ccc(Oc2ccccc2)cc1` it was “inactive”; in that of `CC(C)COC(=O)c1ccccc1C(=O)OCC(C)C`, “inactive”.
Still for that read-out and setting: in the case of `Clc1ccc(Cl)c(Cl)c1` it was “inactive”; in that of `CCCCCOC(=O)c1ccccc1C(=O)OCCCCC`, “inactive”; in that of `CN(C)[C@@H]1C(=O)C(C(N)=O)=C(O)[C@@]2(O)C(=O)C3=C(O)c4c(O)cccc4[C@@](C)(O)[C@H]3C[C@@H]12`, “inactive”.
On the same count and under the same terms, for `C[N+](C)(C)CC1CO1` (stereo not given) the value was “inactive”.
`Cc1ccc(N)cc1`: the result was inactive.
For `Cc1ccc(N)c(N)c1`, the compound was called inactive.
Same read-out and setting: in the case of `CCCSC(=O)N(CCC)CCC` it was “inactive”; in that of `O=P(OCCCl)(OCCCl)OCCCl`, “inactive”; in that of `Nc1ccc(Oc2ccc(N)cc2)cc1`, “inactive”.
The same measure, in the same setting: in the case of `CO[C@@H]1[C@H](OC(=O)NC(=O)CCl)CC[C@]2(CO2)[C@H]1[C@@]1(C)O[C@@H]1CC=C(C)C` it was “inactive”.
Same read-out and setting: for `O=C(Nc1ccccc1)c1ccccc1I` the value was “inactive”; for `CCCCCCCCOC(=O)c1ccc(C(=O)OCCCCCCCC)c(C(=O)OCCCCCCCC)c1`, “inactive”; for `OCCCBr`, “inactive”.
The AC50 is the concentration at which the activity in the assay is half-maximal. On to `COc1cc(C=O)cc2c1[C@H](COC(N)=O)[C@]1(OC(C)=O)ON2C[C@H]2[C@@H]1N2C(C)=O`, for which the AC50 was 33.4 µM (active).
With `CCN(CC)N=O`, the call was inactive.
Still for that read-out and setting: in the case of `Nc1ccc(Cl)cc1N` it was “inactive”; in that of `CCOC(=O)[C@]1(c2ccccc2)Oc2ccccc2[C@@H]1N`, “inactive”.
The same measure, in the same setting: in the case of `CC(C)(O)c1cnn2c(-c3ccc(F)c(-c4c(F)cccc4C#N)c3)cnc2n1` it was “inactive”; in that of `ClC1=C(Cl)[C@]2(Cl)[C@H]3[C@H]([C@@H]4C=C[C@H]3C4)[C@@]1(Cl)C2(Cl)Cl`, “inactive”.
The same measure, in the same setting: for `CCCCCCCCCCCCCN1CC(C)OC(C)C1` (stereo not given) the value was “inactive”.
